# The source made the active and inactive calls.
# What was measured:
# [1] = test system: Human papillomavirus type 1a protein E7 (residues 44-93); assay: HPV1a E7 fragment binders on microarrays, primary screen, biochemical, small-molecule microarray, residues 44-93, 635 nm fluorescence (AID 1108); conditions: small-molecule microarray binding, fluorescence 635 nm; higher = more signal;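 note: E7 fragment applied at 1 µg/mL in TBST for 1 h at 4 C; score combines spot fluorescence with its signal to noise ratio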
# [2] = modulators of HCV replicon luciferase signal, primary screen, HCV replication inhibitor project, Huh7 cells, luciferase reporter (AID 1109); conditions: 48 h, higher = more signal;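 note: huh7 hepatoma cells harbouring a luciferase neomycin HCV replicon reporter; luciferase luminescence as measure of HCV replicon replication; test concentration not given here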
# [3] = biological target: Left-right determination factor 2 (Homo sapiens) (UniProt O00292); assay: LEFTY2 binders on small-molecule microarrays, primary screen, biochemical, small-molecule microarray, 635 nm fluorescence scan (AID 1110); conditions: LEFTY2 binding, higher = more signal
# [4] = biological target: Calmodulin-1 (Homo sapiens) (UniProt P0DP23); assay: CALM1 binders on microarrays, EGTA buffer, profiling panel, biochemical, small-molecule microarray, Cy5-labelled CALM1 (AID 1111); conditions: Cy5-CALM1 binding fluorescence, higher = more signal;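 note: labelled calmodulin applied in Tris saline Tween buffer holding calcium plus EGTA and DTT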
# [5] = biological target: Calmodulin-1 (Homo sapiens) (UniProt P0DP23); assay: calcium-bound CALM1 binders on microarrays, profiling panel, artefact control for SMM control-protein annotation, biochemical, small-molecule microarray, Cy5-labelled CALM1, plus calcium (AID 1112); conditions: Cy5-CALM1 binding fluorescence, higher = more signal;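 note: score merges spot fluorescence with signal to noise from triplicate slides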
# [6] = small-molecule microarray binders of probe aWnt5a, primary screen, biochemical, biotinylated probe, 635/667 nm fluorescence (AID 1113); conditions: higher = more signal;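 note: score merges 667 nm fluorescence intensity with signal-to-noise per printed feature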
# [7] = small-molecule microarray binders of probe aShh, primary screen, biochemical, biotinylated probe, 635/667 nm fluorescence (AID 1114); conditions: higher = more signal;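 note: probe is biotin-labelled aShh protein from a stem cell growth factor screen; measures binding of labelled protein to compounds printed on the slide; score merges feature fluorescence at 667 nm with signal-to-noise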
# [8] = small-molecule microarray binders of probe aNog, primary screen, biochemical, biotinylated probe, 635/667 nm fluorescence (AID 1115); conditions: higher = more signal;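 note: probe is biotinylated aNog protein used at 0.15 µg/mL for 1 h at 4 C; z-score combines 667 nm fluorescence of each spot with its signal to noise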
# [9] = biological target: Torsin-1A-interacting protein 1 (Homo sapiens) (UniProt Q5JTV8); assay: LAP1 binders from COS7 cell lysate, primary screen, small-molecule microarray, 635/667 nm fluorescence (AID 1116); conditions: COS7-hLAP1 lysate binding, 635 nm fluorescence, higher = more signal
# [10] = biological target: Alpha-bungarotoxin (Bungarus multicinctus) (UniProt P60615); assay: alpha-bungarotoxin binders on microarray, profiling panel, artefact control for SMM control protein annotation, biochemical, small-molecule microarray, Alexa647 label, 635/667 nm fluorescence (AID 1117); conditions: alpha-BTX-A647 binding fluorescence, higher = more signal
# Albumin (Bos taurus) = Albumin (Bos taurus) (UniProt P02769); assay: bovine serum albumin binders on microarray, profiling panel, artefact control for SMM control protein annotation, biochemical, small-molecule microarray, Alexa647 label, 635/667 nm fluorescence (AID 1118); conditions: BSA-A647 binding, fluorescence 635 nm, higher = more signal;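 note: score merges 667 nm emission intensity and signal-to-noise per printed compound spot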
# [11] = small-molecule microarray binders of probe aXIP, primary screen, biochemical, NeuroSMM set, 635/667 nm fluorescence (AID 1119); conditions: higher = more signal, called active from +8 up or from −8 down;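 note: probe is the protein aXip251-270 applied at 1 µg/mL to compound-printed slides; binding of probe to printed compounds measured as 667 nm fluorescence plus signal to noise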
# [12] = small-molecule binders of probe aNOTCH3, primary screen, biochemical, small-molecule microarray, 635/667 nm fluorescence (AID 1120); conditions: higher = more signal;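 note: probe is a biotin-tagged antibody raised against NOTCH3 rather than NOTCH3 protein; score merges spot fluorescence near 667 nm with spot signal to noise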
# [13] = small-molecule binders of probe aNOTCH2, primary screen, biochemical, small-molecule microarray, 635/667 nm fluorescence (AID 1121); conditions: higher = more signal;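 note: score merges feature fluorescence read at 667 nm with its signal to noise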
# [14] = biological target: Carbonic anhydrase 2 (Homo sapiens) (UniProt P00918); assay: CAII small-molecule binders, profiling panel, biochemical, small-molecule microarray, Alexa647-labelled CAII (AID 1122); conditions: CAII-A647 binding fluorescence, higher = more signal
# [15] = COS7 lysate on small-molecule microarray, probe aHis, 635 nm (AID 1123); conditions: COS7 cell lysate, fluorescence, higher = more signal;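 note: z-score combines 667nm fluorescence intensity with signal-to-noise per printed compound spot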
# [16] = compound binding in COS7 lysate, probe aLAP1, primary screen, cell lysate, small-molecule microarray (AID 1124); conditions: probe aLAP1, fluorescence, higher = more signal;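 note: lysate comes from COS7 cells expressing LAP1 and is applied at 0.3 µg/mL; score merges spot fluorescence near 667 nm with signal-to-noise over triplicate slides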
# Sam68 (KHDRBS1) = assay: Sam68 small-molecule binders, primary screen, biochemical, small-molecule microarray, 635 nm fluorescence (AID 1125); conditions: small-molecule microarray binding, higher = more signal;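 note: score merges 667 nm channel intensity with signal to noise over triplicate slides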
# [17] = test system: Chordin-like protein 2 (CHRDL2); assay: CHRDL2 small-molecule binders, primary screen, biochemical, small-molecule microarray, 635 nm fluorescence (AID 1126); conditions: small-molecule microarray binding, fluorescence 635 nm; higher = more signal;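 note: printed compound slides probed with Chrdl2 protein at 4 µg/mL for 1 h at 4 C; score merges 667 nm emission intensity with signal to noise over three replicate slides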
# [18] = biological target: Concanavalin-A (Canavalia ensiformis) (UniProt P02866); assay: ConA small-molecule binders, primary screen, artefact control for SMM control protein annotation, biochemical, small-molecule microarray, Alexa647 label, 635 nm (AID 1127); conditions: ConA-A647 binding fluorescence, higher = more signal;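 note: z combines 667 nm emission intensity with signal-to-noise across three replicate slides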
# Chain of Concanavalin-A (Canavalia ensiformis) (P02866 whole entry, looked up): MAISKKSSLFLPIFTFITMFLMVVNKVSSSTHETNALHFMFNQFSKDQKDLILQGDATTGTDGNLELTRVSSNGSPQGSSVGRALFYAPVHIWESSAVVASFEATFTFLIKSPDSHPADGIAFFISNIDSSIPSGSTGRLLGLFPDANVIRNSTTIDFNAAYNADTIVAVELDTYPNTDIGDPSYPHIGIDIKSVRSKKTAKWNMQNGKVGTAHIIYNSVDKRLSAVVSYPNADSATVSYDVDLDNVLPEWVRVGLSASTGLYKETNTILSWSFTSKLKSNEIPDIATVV
# Chain of Torsin-1A-interacting protein 1 (Homo sapiens) (Q5JTV8 whole entry, looked up): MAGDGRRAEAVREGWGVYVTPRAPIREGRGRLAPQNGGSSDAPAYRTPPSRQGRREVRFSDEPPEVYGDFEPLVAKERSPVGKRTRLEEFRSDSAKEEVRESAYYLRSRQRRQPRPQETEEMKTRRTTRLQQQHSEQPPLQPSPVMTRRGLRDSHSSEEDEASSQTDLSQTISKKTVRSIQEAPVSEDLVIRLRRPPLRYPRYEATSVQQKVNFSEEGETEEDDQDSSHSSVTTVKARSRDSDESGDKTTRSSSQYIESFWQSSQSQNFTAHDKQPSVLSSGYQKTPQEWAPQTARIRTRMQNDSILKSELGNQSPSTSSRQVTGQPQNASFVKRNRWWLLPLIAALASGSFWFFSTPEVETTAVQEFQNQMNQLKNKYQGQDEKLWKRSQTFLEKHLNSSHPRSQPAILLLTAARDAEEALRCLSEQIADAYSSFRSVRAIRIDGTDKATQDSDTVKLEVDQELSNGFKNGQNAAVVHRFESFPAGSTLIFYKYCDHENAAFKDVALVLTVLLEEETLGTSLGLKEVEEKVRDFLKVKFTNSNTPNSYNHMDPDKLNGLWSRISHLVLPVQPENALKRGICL
# Chain of Albumin (Bos taurus) (P02769 whole entry, looked up): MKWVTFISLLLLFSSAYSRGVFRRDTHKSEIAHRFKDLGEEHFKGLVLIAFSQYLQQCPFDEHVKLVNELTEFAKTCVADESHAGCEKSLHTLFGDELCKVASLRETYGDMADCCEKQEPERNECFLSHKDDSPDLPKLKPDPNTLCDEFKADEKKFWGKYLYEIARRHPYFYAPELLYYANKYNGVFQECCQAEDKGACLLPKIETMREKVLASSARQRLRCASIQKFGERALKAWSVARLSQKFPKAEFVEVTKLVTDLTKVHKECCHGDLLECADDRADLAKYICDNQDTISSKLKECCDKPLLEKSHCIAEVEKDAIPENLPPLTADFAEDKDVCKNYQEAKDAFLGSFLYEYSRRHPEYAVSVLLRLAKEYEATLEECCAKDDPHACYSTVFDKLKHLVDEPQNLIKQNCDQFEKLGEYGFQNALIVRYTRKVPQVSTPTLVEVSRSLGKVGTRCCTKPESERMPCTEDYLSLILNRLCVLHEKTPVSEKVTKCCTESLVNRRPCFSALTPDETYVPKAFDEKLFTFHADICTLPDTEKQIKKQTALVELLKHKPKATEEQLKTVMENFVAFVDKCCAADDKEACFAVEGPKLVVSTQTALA
# Chain of Alpha-bungarotoxin (Bungarus multicinctus) (P60615 whole entry, looked up): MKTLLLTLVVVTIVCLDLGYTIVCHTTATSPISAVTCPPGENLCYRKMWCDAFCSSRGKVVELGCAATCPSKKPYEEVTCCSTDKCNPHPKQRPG
# Chain of Left-right determination factor 2 (Homo sapiens) (O00292 whole entry, looked up): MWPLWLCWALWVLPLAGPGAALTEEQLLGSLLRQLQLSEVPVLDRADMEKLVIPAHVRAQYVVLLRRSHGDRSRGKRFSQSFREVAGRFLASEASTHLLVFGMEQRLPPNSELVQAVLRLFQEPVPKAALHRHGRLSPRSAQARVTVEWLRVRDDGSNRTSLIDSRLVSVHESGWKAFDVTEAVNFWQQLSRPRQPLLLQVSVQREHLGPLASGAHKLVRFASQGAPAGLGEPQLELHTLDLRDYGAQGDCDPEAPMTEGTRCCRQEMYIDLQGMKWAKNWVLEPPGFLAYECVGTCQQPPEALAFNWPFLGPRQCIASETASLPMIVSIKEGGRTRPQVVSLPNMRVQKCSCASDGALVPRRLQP
SMILES,composite z-score [1],z-score [2],composite z-score [3],composite z-score [4],composite z-score [5],composite z-score [6],composite z-score [7],composite z-score [8],composite z-score [9],composite z-score [10],composite z-score (Albumin (Bos taurus)),composite Z-score [11],composite z-score [12],composite z-score [13],composite z-score [14],composite z-score [15],composite z-score [16],composite z-score (Sam68 (KHDRBS1)),composite z-score [17],composite z-score [18]
C=CCC(OC(C)=O)[C@@H]1[C@@H](N(Cc2cc3ccccc3o2)C(=O)c2ccc(C)cc2)c2cc(OCCCO)ccc2N1C(=O)c1ccc(-c2ccccc2)cc1 (stereo not given in full),0.182,-1.67,0.36,-0.259,0.544,-0.0529,0.0141,-0.374,0.285,0.169,-0.0944,0.0882 (inactive),0.102,-0.18,0.0677,0.263,-0.161,0.318,0.073,-0.0198
[N-]=[N+]=Nc1ccccc1[C@@H]1OC(c2ccc(OCCCO)cc2)=N[C@]1(CCS(=O)(=O)c1ccccc1)C(=O)N1CCCCC1,1.22,0.0018,-0.175,2.16,1.26,0.129,0.408,0.755,1.79,3.01,1.03,-0.0281 (inactive),0.144,0.139,0.625,1.93,0.686,1.29,-0.74,1.2
NC(=O)[C@]1(Cc2ccccc2)N=C(c2ccc(OCCCO)cc2)O[C@@H]1c1ccccc1,1.33,-0.772,-1.02,1.35,0.744,-0.0398,0.409,1.42,1.51,1.23,0.532,0.702 (inactive),0.106,0.0959,0.865,2.53,0.583,0.827,-0.0464,0.587
O=C1O[C@@H](c2ccccc2)[C@@H](c2ccccc2)N2[C@@H](c3ccc(O)cc3)[C@]3(C(=O)Nc4ccccc43)[C@@H](C(=O)N3CCCCCCC3)[C@H]12,1.47,-1.93,0.695,2.86,1.61,1.37,2.07,-0.531,4.6,3.12,0.875,5.98 (inactive),1.82,0.464,0.89,3.78,1.14,1.29,1.11,1.17
COC(=O)[C@@]1(Cc2ccc(OC)cc2)[C@H]2c3cc(C(=O)N(C)C)n(CCSCCO)c3C[C@H]2CN1C(=O)c1ccccc1,1.39,-1.41,-0.675,2.02,0.954,0.149,0.234,-0.553,0.904,0.569,0.905,-0.786 (inactive),0.182,0.407,0.844,2.4,-0.0747,1.23,-0.186,1.13
O[C@@H](Cc1ccccc1)[C@@H](/C=C/c1ccccc1)NCc1ccccc1Br,-1.16,-1.38,-1.56,-0.793,-0.43,-0.109,-0.17,-0.445,-0.962,-0.869,-0.786,-0.577 (inactive),-0.358,-0.192,-0.53,0.0935,-0.329,-0.815,-0.77,-1.05
CCCC[C@@H]1C[C@H]1[C@@H](NC(=O)c1ccccc1)c1ccc(-c2ccccc2)cc1,1.34,-2.9,0.0692,0.232,0.596,0.0375,0.1,-0.421,0.0036,0.805,0.891,-0.0708 (inactive),-0.0647,-0.128,0.498,1.17,-0.146,0.893,-0.995,0.147
COC(=O)[C@@]1(Cc2ccc(F)cc2)[C@H]2c3cc(C(=O)N4CCCC4)n(CCc4ccc(OC)c(Br)c4)c3C[C@H]2CN1C(=O)c1ccccc1,0.543,-2.69,0.179,2.7,1.29,0.155,0.627,1.11,2.7,2.38,0.843,-0.61 (inactive),0.591,0.323,0.599,3.26,0.987,1.33,-1.39,1.15
O=C1C2C=CC(C(O)C3CC=CCC3)N(n3cnnc3)C2C(=O)N1Cc1ccccc1 (stereo not given),-0.318,-0.151,-0.49,-0.292,-0.92,-0.154,0.0684,0.336,0.752,0.365,-0.952,0.241 (inactive),-0.213,-0.202,0.903,0.233,1.34,0.185,-1.69,-0.137
C=CCCN(CC#C[C@H]1Oc2ccccc2S(=O)(=O)N2CCC[C@@H]12)S(=O)(=O)c1ccc(C)cc1,0.328,-1.92,0.148,-0.498,-0.863,-0.0125,0.0048,-0.183,0.631,-0.189,0.0985,0.671 (inactive),0.0311,-0.102,0.208,0.273,0.758,0.215,0.607,-0.464
C=C(/C(=C/C[C@@H](OC(C)=O)c1ccc(CO)o1)c1cnc2ccccc2c1)C(C)C,1.09,-2.37,1.06,0.384,-1.12,-0.0346,0.123,0.153,1.24,0.818,-0.243,1.64 (inactive),0.12,-0.0771,0.815,1.5,1.11,1.3,0.847,0.971
Cc1ccc(F)cc1S(=O)(=O)N[C@@H]1CCN(Cc2ccc(C(F)(F)F)cc2)C1,-0.237,-2.01,-0.0209,-1.3,-0.904,-0.152,0.0723,-0.311,-0.0249,-0.536,-0.973,0.512 (inactive),-0.159,-0.173,-0.171,0.0774,0.242,0.144,0.509,-0.628

# — PubChem BioAssay
